# Rows were chosen to be rich in hits. Some 6% of all compounds tested hit in one or more screens of this group.
# TSHR ag: qHTS Assay for Agonists of the Thyroid Stimulating Hormone Receptor | actives 0.48% (n = 73,000) | Potency, µM (highest dose often 57.1 µM), without a hit: at the highest dose activation, actives largely listed as activators | HEK293-CNG-TSHR cells (CNG channel as cAMP sensor), membrane potential dye, cAMP; active = well fitted activation curve with a large enough effect in the main read-out, with a control signal flat, not every such curve was filed as active; inconclusive = small, poorly fitted or top-dose-only effect, or a change in a side signal; inactive = no such curve, though single readings can be large or run the other way; % of control where 0% means no effect;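 also: the control signal comes from parental cells without the receptor; potency is read from the fitted curve at half-maximal effect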
# Target sequence (P16473 whole entry, looked up): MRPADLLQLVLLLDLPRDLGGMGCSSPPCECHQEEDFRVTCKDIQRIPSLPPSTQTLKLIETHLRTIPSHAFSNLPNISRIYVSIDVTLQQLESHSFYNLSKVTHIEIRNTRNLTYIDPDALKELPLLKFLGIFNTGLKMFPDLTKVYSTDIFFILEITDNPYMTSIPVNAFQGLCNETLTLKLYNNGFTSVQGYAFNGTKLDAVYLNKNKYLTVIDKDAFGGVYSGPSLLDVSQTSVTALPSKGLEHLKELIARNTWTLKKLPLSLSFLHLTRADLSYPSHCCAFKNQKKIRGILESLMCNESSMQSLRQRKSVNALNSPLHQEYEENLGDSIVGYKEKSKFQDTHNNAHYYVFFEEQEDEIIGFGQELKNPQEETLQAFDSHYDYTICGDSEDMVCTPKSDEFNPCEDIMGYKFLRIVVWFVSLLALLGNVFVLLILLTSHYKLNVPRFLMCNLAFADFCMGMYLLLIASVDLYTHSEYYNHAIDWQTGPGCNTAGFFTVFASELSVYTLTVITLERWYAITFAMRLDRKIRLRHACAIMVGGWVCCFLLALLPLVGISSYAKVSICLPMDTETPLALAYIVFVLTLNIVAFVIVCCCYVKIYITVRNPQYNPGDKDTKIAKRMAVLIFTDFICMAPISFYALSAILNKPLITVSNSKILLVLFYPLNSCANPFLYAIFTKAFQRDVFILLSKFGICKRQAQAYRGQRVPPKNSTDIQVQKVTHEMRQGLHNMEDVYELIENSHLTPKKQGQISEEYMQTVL
#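 HEK 293 cells stably expressing TSHR and a cAMP-gated CNG channel; parental CNG-only cells as counterscreen. Cells preloaded 60 min with membrane potential dye plus 100 uM RO 20-1724, then compound 30 min; fluorescence read at 590 nm.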
# ERK AVP block: qHTS Assay for Inhibitors of the ERK Signaling Pathway using a Homogeneous Screening Assay; HEK293-V1b, vasopressin-stimulated pERK AlphaScreen; Potency, µM (top dose mostly 57.5 µM), without a hit: at the highest dose activity, negative = inhibition, most hits filed as inhibitors; actives 0.99% (n = 72,000); also: potency is read from the fitted curve at half-maximal effect; % is scaled to controls: 0 for no effect and ±100 for the full control effect; nearly all actives have a fitted effect of over 55% in size
#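 HEK293 cells stably expressing V1b receptor, preincubated 30 min at 37 °C with compound, then stimulated 5 min with 25 nM vasopressin. Phospho-ERK by AlphaScreen SureFire after 5 h RT; normalized to DMSO and vasopressin; AC50 by Hill fit.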
# HEK293 cAMP cs: qHTS Assay for Agonists of the Thyroid Stimulating Hormone Receptor: Activators of Intracellular cAMP Concentrations in Parental HEK 293; parental HEK293 CNG cAMP sensor, membrane potential fluorescence; Potency, µM (top dose mostly 57.1 µM), for the others: at the top dose activation, hits mostly activators; actives 2.5% (n = 73,000); also: potency is read from the fitted curve at half-maximal effect; % of control where 0% means no effect; nearly all actives have a fitted effect of over 55% in size
#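 Parental HEK 293 cells stably expressing a modified CNG channel (no TSHR) report cAMP rise as membrane depolarization. Membrane potential dye with 100 uM RO 20-1724 was loaded for 60 min at room temperature, then compound added for 30 min; fluorescence read at 590 nm.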
# CRE Fsk mod: Cell signaling CRE-BLA (Fsk stim); actives 2.5% (n = 71,000); AID 662, 2007; CHO CRE-bla reporter (cAMP response element driving beta-lactamase), forskolin EC10, beta-lactamase ratio; Potency, µM (highest dose often 38.2 µM), without a hit: at the highest dose activity change, negative = inhibition, hits mostly activators; active = well fitted activation curve with a large enough effect in the signal ratio, with a control signal flat, not every such curve was filed as active; inconclusive = small, poorly fitted or top-dose-only effect, or effect the other way, or a change in a side signal; the % refers to the signal ratio; also: potency is read from the fitted curve at half-maximal effect; % of control where 0% means no effect
#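 CRE-bla CHO cells stimulated with EC10 NKH 477 (water-soluble forskolin) and compound titrations, 3 h at 37C; beta-lactamase read with CCF4 after 2 h at room temperature. Activity from 460/530 nm emission ratio, AC50 values for positive or negative modulation.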
# CHO via 24h: Cell Viability - CRE-beta lactamase CHO cell - 24 hr assay; activity, negative = viability loss, % at 46.1 µM; 120 tested, under 10 active; CRE-bla CHO viability, ATP luminescence, 24 h; shares compounds with CRE Fsk mod
# CHO via 40h: Cell Viability - CRE-beta lactamase CHO cell - 40 hr assay; CRE-bla CHO viability, ATP luminescence, 40 h; Potency, µM, inactives show max response, usual class: inhibitors; 120 tested, under 10 active; shares compounds with CRE Fsk mod
# CREB luc CRC: Confirmation Concentration-Response Assay for Cell signaling CRE-BLA (Fsk stim) - HEK293 CREB Luciferase | shares compounds with CRE Fsk mod | HEK293 CRE-luc2P, NKH477 EC10 potentiation, luminescence, 4 h | Potency, µM (doses to about 38.3 µM), for inactives: top-dose activity, positive = activation, hits mostly activators | actives 80% (n = 120) | AID 907, 2007
# HEK293 cAMP cnt: Confirmation Concentration-Response Assay for Agonists of the Thyroid Stimulating Hormone Receptor: Activators of Intracellular cAMP Concentrations in Parental HEK 293 | AID 953, 2007 | activity change, negative = inhibition, % at 32.9 µM | shares compounds with TSHR ag | 150 tested, under 10 active | parental HEK293 CNG biosensor, cAMP membrane potential fluorescence
# An asterisk follows results filed as active; ? = inconclusive; nt = no result shown; [ ] = dose if it differs, or a comment. Unless noted, calls follow the shape of the dose curve; as a rule, active = well fitted curve in the direction sought with a large enough effect; inconclusive = small, poorly fitted or top-dose-only effect, or another doubt; inactive = no such curve, though single readings can be large; an effect the other way counts as inactive or inconclusive.
SMILES,TSHR ag,ERK AVP block,HEK293 cAMP cs,CRE Fsk mod,CHO via 24h,CHO via 40h,CREB luc CRC,others
COc1ccc(CNc2nc(SC)n[nH]2)cc1OC,4%,6%,7%,?,nt,nt,nt,HEK293 cAMP cnt=4[25.6 µM]
COCc1cc(=O)[nH]c(Nc2nc(C)c3ccc(C)cc3n2)n1,3%,-3%,11%,8%,-6,-26%,?,
CC1(C)Cc2c(sc3nc(SCC#N)n(C4CCCCC4)c(=O)c23)CO1,nt,nt,nt,nt,-11,-20%,0.63µM*,
CCOc1ccc(NC(=O)C(C)SC(N)=O)cc1 (centres undefined),-32%,26%,-17%,5%,nt,nt,nt,HEK293 cAMP cnt=-37[25.6 µM]
CC(=O)Nc1ccc(S(=O)(=O)N(C)c2ccccc2)cc1,0.79µM*,-27%,1%,-4%,nt,nt,nt,HEK293 cAMP cnt=5
Cc1ccc(S(=O)(=O)N2CCC(C(=O)NCCCN3CCCCCC3)CC2)cc1,4µM*,-17%,-1%,-6%,nt,nt,nt,HEK293 cAMP cnt=-4
Cc1cc(=O)[nH]c(SCCOc2ccc3c(c2)CCC3)n1,nt,-7%,11%,-17%,nt,nt,nt,HEK293 cAMP cnt=25
O=C(Nc1ccc(-c2cn3ccsc3n2)cc1)c1ccc(F)c(S(=O)(=O)N2CCOCC2)c1,15%,13µM*,-3%,1.6µM*,?,-22%,2.8µM*,
CCCOc1nc(N)c(C#N)c(-c2ccccc2F)c1C#N,16%,?,21%,?,nt,nt,nt,
COC(=O)C1=C(C)OC(N)=C(C#N)C1c1c(C)nn(-c2ccccc2)c1Cl (centres undefined),6.3µM*,0%,15%,-2%,nt,nt,nt,HEK293 cAMP cnt=6
CN1C(=O)N(C)C2(c3ccccc3)Nn3c(s/c(=C/c4ccco4)c3=O)=NC12c1ccccc1 (centres undefined),1.6µM*,-28%,4%,-3%,nt,nt,nt,HEK293 cAMP cnt=-1
CN(C)CCC(=O)[C@@]1(O)CC[C@H]2[C@H]3CC=C4C[C@@H](O)CC[C@]4(C)[C@H]3CC[C@]21C,3%[11.4 µM],-14%[11.5 µM],5%[11.4 µM],-11%[7.6 µM],nt,nt,nt,
CCS(=O)(=O)N1CCN(C(C)CCc2ccccc2)CC1 (centres undefined),nt,-9%,9%[11.4 µM],-9%[7.6 µM],nt,nt,nt,HEK293 cAMP cnt=-3
C=CCn1c(SCC(=O)Nc2sccc2C(N)=O)nc2sc(C)c(C)c2c1=O,21%,10%,-8%,2µM*,?,?,4µM*,
O=C(c1cccc(F)c1)N1CCN(c2cccc(C(F)(F)F)c2)CC1,24%,5%,14%,?,nt,nt,nt,
COC(=O)c1ccc(C(NC(=O)OCc2ccccc2)/C(=C/[C@@H](C)C(=O)N[C@@H](CO)Cc2ccccc2)c2cccnc2)cc1 (some centres undefined),?,14%,?,-21%,nt,nt,nt,
Cc1ccc2c(C)nc(Nc3nc(CSc4nnnn4-c4ccccc4)cc(=O)[nH]3)nc2c1,26%,-15%,21%,?,-14,-29%,3.2µM*,
CCOc1cc(C2c3c(oc4cc(C)c(Cl)cc4c3=O)C(=O)N2Cc2ccco2)ccc1O (centres undefined),26%,-10%,4%,13µM*,-21,-25%,0.79µM*,
CCOC(=O)c1sc(NC(=O)CSc2nnc(-c3ccco3)n2CC)c(C(=O)OCC)c1C,?,9%,?,6%,nt,nt,nt,
CCOC(=O)C1C(=O)Nc2nc(C)nn2C1c1ccccc1 (centres undefined),4µM*,0%,-1%,-7%,nt,nt,nt,HEK293 cAMP cnt=-7
COc1cccc(-c2cc(NCc3ccccc3OC)ncn2)c1,?,-25%,?,?,nt,nt,nt,
CCOC(=O)N1CCC(NC(=O)c2ccc(CNS(=O)(=O)c3ccc(F)cc3)cc2)CC1,25µM*,-8%,9%,16%,nt,nt,nt,HEK293 cAMP cnt=8
CN=c1oc2ccc(Cl)cc2cc1C(N)=O,-23%,-9%,9%,-4%,nt,nt,nt,
Cc1cc(C)n(-c2nc(Nc3ccccc3)nc(-n3nc(C)cc3C)n2)n1,19%,2%,16%,12%,-2,-7%,?,
CCOC(=O)N1CCc2c(sc3c2C(=O)NC(c2ccccc2)N3)C1 (centres undefined),?,?,?,8%,nt,nt,nt,
SMILES,TSHR ag,ERK AVP block,HEK293 cAMP cs,CRE Fsk mod,CHO via 24h,CHO via 40h,CREB luc CRC,others
CN1C(=O)NC(c2ccccc2)C2=C1CN(Cc1ccccc1)C2=O (centres undefined),nt,nt,nt,nt,-3,-1%,21%,
CCn1c(CCCNC(=O)c2cccs2)nc2ccccc21,2%,nt,4%,15%,nt,nt,nt,
CC1CCc2c(sc3nc(C4CC4)nc(SCC(=O)NCc4ccco4)c23)C1 (centres undefined),3%,-11%,7%,-1%,3,-2%,8%,
COc1cccc(-c2nc(N3CCN(C)CC3)c3ccccc3n2)c1,nt,?,9%,?,nt,nt,nt,
Cc1ccc(S(=O)(=O)NC(=O)Nn2c(C)nnc2C)cc1,10%,0%,3%,-1%,nt,nt,nt,HEK293 cAMP cnt=2[25.6 µM]
Cc1cc(C)nc(N2CCN(c3nc(C)nc4c3oc3ccccc34)CC2)n1,14%,-1%,5%,0%,5,-5%,3.2µM*,
COc1ccc(-c2cc(C(=O)N/N=C\c3cc(OC)c(OC)c(OC)c3)[nH]n2)cc1,0%,nt,-13%,nt,nt,nt,nt,
NCCNC(=S)S,0%[11.4 µM],-17%[11.5 µM],-1%[11.4 µM],16%[7.6 µM],nt,nt,nt,
Oc1ccccc1-c1cc(C(F)(F)C(F)F)nc(-c2ccccc2)n1,?,1%,?,13%,nt,nt,nt,HEK293 cAMP cnt=3
NC(=O)c1ccc(-c2ccc(Br)cc2)o1,5%,-22%,-2%,?,nt,nt,nt,
COC(=O)c1ccc(CSc2ccc3nnc(-c4cccc(F)c4)n3n2)o1,-1%,nt,6%,7.9µM*,-14,-18%,13µM*,

# Screening results from PubChem.
